Here are results for 109 compounds from ChEMBL document CHEMBL4513216, “Probing the Open Global Health Chemical Diversity Library for Multistage-Active Starting Points for Next-Generation Antimalarials” (ACS Infect Dis, 2020).

Out of some 69,000 compounds screened, about 8,600 (12%) showed an effect of 50% or more. The list comes from a sample in which strong results are over-represented; it also holds similar structures and randomly drawn compounds.

This assay deals with Plasmodium berghei. Description: Screen against P. berghei liver stage (PbLuc), transformed with Luciferase, at 10uM. The class given is functional, HepG2. Particulars: tested at 10 uM.
Turning to `CC(c1nc(C2CC2)no1)N(C)Cc1ccc(C#N)cc1` (centres undefined), the INHIBITION worked out at -4.4%.
For `Cc1cc(-c2nn(C)c(Cl)c2CN2CC[C@@](O)(C3CCC3)[C@H](C)C2)no1`, the INHIBITION was 33.9%.
Then `CC(=O)OCc1ccc(CN2CCCCCC2c2cc(C)no2)o1` (centres undefined), with 18.3%; and `Cc1nccn1C1CCCN(C(=O)c2cc(O)nc3ccccc23)C1` (centres undefined), with 52.7%.
With `CC(C#N)NS(=O)(=O)c1cccc(C(C)C)c1` (centres undefined) the figure was 22.3%.
Then `C[C@H](c1ccc(Cl)cc1)n1c(C2CC2)n[nH]c1=O`, with 24.4%; and `O=C(NCCC1=CCCCC1)NC1CCCc2c1cnn2CCO` (centres undefined), with 62%.
As for `CC(C#N)CSc1ccccc1NCC(=O)NC(=O)NC(C)(C)C` (centres undefined), the INHIBITION turned out to be 61.3%.
Then `c1ccc2nc(NCC3(N4CCOCC4)CCSC3)cnc2c1` (centres undefined), with 46.6%; and `CC(=O)N1CCCC(C(=O)c2cnn(-c3ccc(F)cc3)c2N)C1` (centres undefined), with 24.425%; and `CN(C)C(=O)CN1CCC2(COCc3cnc(N4CCOCC4)nc32)C1` (centres undefined), with 19.4%.
As to `CCOc1ncccc1Cn1cc2[nH]cccc-2c1=O`, the INHIBITION came to 18%.
Then `Cc1ccc(-c2nc(CNCC3CN(C)CCO3)cs2)o1` (centres undefined), with 41.4%.
With `CC(=O)N1C[C@H]2CC[C@@H](C1)N(S(=O)(=O)c1ccc(F)cc1Cl)C2` the figure was -10.2%; with `Cc1csc(C2(NC(=O)NCCN3CCOCC3)CCCC2)n1`, 64.5%.
With `COCC(=O)Nc1cnn(COc2ccc(F)cc2Cl)c1` the figure was 0.348%; with `CN1CCc2[nH]cnc2C12CCN(C(=O)CCc1cccs1)CC2`, 31.9%; with `Cc1cnn(CC(C)NCc2ccc(OCC(N)=O)cc2)c1` (centres undefined), 58.5%.
For the compound `Cc1noc(C)c1CN1CCN(Cc2nc(C3CC3)no2)CC1`, the INHIBITION is on record as 72.2%.
With `Cc1noc(C(C)C)c1C(=O)NS(=O)(=O)c1ccc(Cl)cc1` the figure was -28.4%.
Then `Cc1ccc(N2CC3(COCCN(Cc4cccnc4)C3)OCC2=O)s1` (centres undefined), with 39.2%; and `O=C(NCC1CC1)C1CSCN1S(=O)(=O)c1ccccc1` (centres undefined), with -35.9%.
With `CO[C@@H]1CCN(C(=O)Cc2ccsc2)[C@H]1Cc1cccnc1` the figure was -41%; with `Cc1cnn(CCNC(C)c2nnc(-c3ccccc3)o2)c1` (centres undefined), 54.8%; with `Cc1nn(C)c2c(N3CCN(C)CC3)nc(C3CC3)nc12`, 21.5%.
For `CC(C)c1ccc(C2CC(=O)Nc3c2cnn3C)cc1` (centres undefined), the INHIBITION is 14.7%.
Turning to `COCC1CN(C(=O)c2cccn2C)Cc2nccn2C1` (centres undefined), the INHIBITION was determined as 42.1%.
With `Cc1nc(NCc2ccccn2)c2c(n1)c(C)nn2C` the figure was 57.4%; with `CCn1cc(C(=O)Nc2cc(C(=O)OC)ccc2C(=O)OC)cn1`, 13.3%.
With `COc1ccc2c(ccn2CC(=O)NC[C@@H]2CCCN3CCCC[C@H]23)c1` the figure was 54.8%.
Then `O=C(c1cscn1)N1CCCC(n2cncn2)C1` (centres undefined), with -17.4%.
Take `CCC(C)Oc1cc(C(=O)Nc2nnc(C(C)C)[nH]2)ccn1` (centres undefined): the INHIBITION is reported as 42.6%.
Then `CC(C)OC(=O)CNC(=O)Nc1ccc(-c2nc(C(C)C)no2)cc1`, with -17.8%; and `CCOc1ccccc1C(C(=O)O)N(C)CC1CCOCC1` (centres undefined), with 41.3%; and `CCn1cc(Cl)c(C(=O)NCCCO)n1`, with 20.1%.
As for `Cc1c(C(=O)N2CCS(=O)(=O)CC2)nnn1-c1ccc2ncccc2c1`, the INHIBITION amounted to 46.6%.
With `Cn1c(=O)oc2ccc(NC(=O)N3CCSCC3)cc21` the figure was 24.7%; with `O=C(C1CCCC1)N1CC2(CCN(C3COC3)C2)Cc2ccccc21` (centres undefined), 10.1%; with `Cn1nccc1CCC(=O)NC1CCCN(c2ccccn2)C1` (centres undefined), 25.05%.
With `CC(C)(C)n1cc(NC(=O)C2CN(Cc3ccccc3)CCO2)cn1` (centres undefined) the figure was -43.3%.
Then `CCCNc1cc(-c2c[nH]nc2C2CCN(C(=O)C3CCC3)C2)ccn1` (centres undefined), with 87.35%.
Turning to `CC(=O)NCCNc1nc(-c2ccccn2)nc2c1c(C)nn2C`, the INHIBITION is 39.1%.
Then `COc1cccc(OCc2cc(C(=O)NC[C@H]3CCCN3)n[nH]2)c1`, with 25.4%; and `CN(C)C(=O)CO[C@@H]1CC[C@H]2[C@H]1OCCN2c1ncccn1`, with 20.1%.
Consider `COc1ccccc1C1(CNCc2cccc(C#N)c2)CCOCC1`, for which the INHIBITION is 20.9%.
With `O=C(CC1NC(N2CCc3ccccc3C2)=NC1=O)Nc1ccccc1` (centres undefined) the figure was 19.3%; with `O=C(c1ccc2[nH]ccc2c1)N1CCCSCC1CN1CCCC1` (centres undefined), 59.8%; with `O=C(COCc1ccccc1Cl)Nc1ccnn1CC1CCOC1` (centres undefined), 42.1%.
With `Cc1csc2ncnc(N3CCC(Cn4cc(C(C)(C)N)nn4)CC3)c12`, the INHIBITION is reported as 84.2%.
With `Cc1nc(CN2CCO[C@@H]3CN(C(=O)CN(C)C)CC[C@@H]3C2)cs1` the figure was -9.18%; with `CN(CCn1cncc1-c1cnc(N2CCOCC2)nc1)C1CCCC1`, -11.05%; with `CNS(=O)(=O)c1cccc(CNc2ncccn2)c1`, 50.5%.
Then `c1ccc(Cc2nnc(CN3CCCCC3Cn3cncn3)o2)cc1` (centres undefined), with 24%; and `COCCNC(=O)Cn1c(-c2ccc(F)cc2)nc(C)c(CCO)c1=O`, with -20.7%; and `CS(=O)(=O)N[C@H]1CCO[C@]2(CCN(C(=O)c3ccccn3)C2)C1`, with 4.27%.
With `COc1c(C)cnc(CN2CCC(N(C)S(C)(=O)=O)CC2)c1C` the figure was -21.9%.
Turning to `c1csc(-c2nc(CN3CCCCC3Cn3cccn3)co2)c1` (centres undefined), the INHIBITION was 11.5%.
Then `CC(C)CC(O)C1CCN(C(=O)c2coc(CN3CCOCC3)c2)CC1` (centres undefined), with 16.7%; and `CCCN(Cc1nccn1C)C(=O)c1cc(C)nc(C)n1`, with 42.1%.
Then `CCc1cnc(N2CC3(CCN(Cc4ccsc4)C3)C2)nc1`, with 7.39%; and `CC(C)=CCN1C(=O)[C@@H]2CC[C@H]1CN(C(=O)CCc1n[nH]c(C)c1C)C2`, with 43.8%; and `Cc1ccc(C(=O)Nc2cc(C(N)=O)ccc2N2CCCCC2)cc1F`, with 69.3%.
With `Cc1oncc1C(=O)N1CCC2(CCN(Cc3cccc(F)c3)C2=O)C1` (centres undefined) the figure was 1.48%; with `O=C(COCC1CCCO1)N1CCCN(Cc2ccccc2F)CC1` (centres undefined), 53%; with `Cc1cc(Oc2ccccc2)nc(C2CCCCN2)n1` (centres undefined), 16.5%.
Turning to `Fc1ccccc1OC1CCN(CCn2cc3ccccc3n2)CC1`, the INHIBITION was found to be 89.3%.
Regarding `CCOc1ccc(S(=O)(=O)Nc2cnc(OC)nc2OC)cc1`, the INHIBITION is 81.1%.
Then `COc1cc(NCC(O)CN2CCCCCC2)ncn1` (centres undefined), with -25%.
Then `Cc1noc([C@H]2C[C@@H]3CCN(c4nnc(C)s4)C[C@H]3O2)n1`, with 39.5%.
With `CCc1nc(C(=O)N2CCN(C)CC2)nn1-c1ccccc1Cl` the figure was 34.7%; with `CCn1ccnc1CN1CCN(Cc2cnc(C)cn2)CC1C` (centres undefined), 13.2%; with `Cc1cc(-n2nc(C3CC3)nc2-c2csnn2)ccn1`, 19.5%.
As for `CC(CNC(=O)c1cc(C2CC2)on1)N1CCc2ccccc21` (centres undefined), the INHIBITION worked out at -51.5%.
With `Cn1ccnc1C1CCN(C(=O)COCC(F)(F)C(F)F)CC1`, the INHIBITION amounted to 59.1%.
Then `CCc1noc(C(C)N2CCN(CCN3CCCC3=O)CC2)n1` (centres undefined), with -0.113%.
`CS(=O)(=O)NCC1CCCN(C(=O)Nc2cccc3ccccc23)C1` (centres undefined): the INHIBITION was -31.3%.
With `O=C(NCC(F)(F)F)NC1CCCc2c1cnn2CCO` (centres undefined) the figure was 37.1%.
With `Cc1noc(C)c1Cc1nc(C2CC2)no1` the figure was 14.6%.
With `O=C(CC1CC2(CCN(CC3CC3)CC2)c2ccccc21)NC1CCC1` (centres undefined) the figure was 34.4%; with `Cc1cc(C)n(CC2CCCN2CCC(=O)Nc2cc(C)on2)n1` (centres undefined), 11.4%.
For `Cc1ccc(CN(CCCn2ccnc2)Cc2c[nH]nc2C(C)(C)C)s1`, the INHIBITION is listed as 70.1%.
Consider `COc1cccc(CN2CC[C@H](c3nnc(C)o3)C2)c1`, for which the INHIBITION is listed as -30%.
Then `CNC(=O)c1cccc(CCNc2ccc(C#N)cn2)c1`, with -11%; and `N#Cc1ccc(N2CCC3(CCCN(c4ccccn4)C3)C2)nc1` (centres undefined), with 12.1%.
`c1ccc(N2CC[C@H](OCC3CC3)[C@@H]2Cc2cccnc2)nc1`: the INHIBITION is 37.5%.
With `CN1C(=O)CC(C(=O)O)C12CCN(c1ccc3c(n1)CCCC3)CC2` (centres undefined) the figure was -11.7%.
Then `COCCNC(=O)c1cc2c(s1)CCN2S(C)(=O)=O`, with 6.55%; and `CN(C)C(=O)CN1CCc2ncnc(NC3CCC3)c2CC1`, with 72.9%; and `Cc1cccc(-n2nnnc2C(C)(C)Nc2ccccc2C)c1`, with 39.1%.
With `Cc1nnc(CN(Cc2ccc3c(c2)OCO3)C2CCC(C)CC2)o1` (centres undefined) the figure was -45.9%; with `Cc1ccc(C(=O)N(CC2CCCO2)c2ccncc2)o1` (centres undefined), 24.1%; with `O=C(O)c1ccccc1CN1CCC2(Cc3ccccc3CNC2=O)C1` (centres undefined), 40%.
As for `c1cncc(OC[C@@H]2CCC[C@@]23CNCCO3)c1`, the INHIBITION amounted to -2.27%.
`CC(=O)N1CCCC2(C1)CN(c1ncc(C)cn1)CCO2` (centres undefined): the INHIBITION was determined as -5.63%.
Then `COCCN1CCC(CN(Cc2ccncc2)C2CCCCC2)CC1`, with -32.1%; and `COCc1noc(-c2ccc(N(C)Cc3cc(C)no3)nc2)n1`, with 33.5%.
Then `Cc1oc(C(C)C)cc1C(=O)N1C[C@@H]2CC[C@H]1CN(S(=O)(=O)N(C)C)C2`, with -19.5%.
With `COc1ccc(S(=O)(=O)NC(=O)COC2CCCCC2)cc1` the figure was 14.1%.
In the case of `CC(C)N[C@@H]1CO[C@H](CNC(=O)Nc2ccccc2)[C@H]1O`, the INHIBITION was 50.2%.
Then `CCNc1cc2c(nn1)CCN(C(=O)c1cccc3c1OCCO3)C2`, with 3.81%; and `Cc1cc(C[S+]([O-])Cc2ccccc2F)no1` (centres undefined), with 40.7%; and `Cc1nc(C)c(C(=O)NCCNc2ncccn2)s1`, with 38.8%.
As to `CCNc1cc2c(nn1)CCN(C(=O)c1ccnc(-n3ccnc3)c1)C2`, the INHIBITION is 54.15%.
With `COCCN1C[C@@H]2CCCO[C@@H]2[C@H](NC(=O)c2cnccn2)C1` the figure was -17%; with `O=C(c1cnc2[nH]c(=O)[nH]c(=O)c2c1)N1CCCC1C1CCCCC1` (centres undefined), -1.35%; with `Cc1ccc(CN2CC[C@@H](NC(=O)c3cccnc3)[C@H](O)C2)s1`, -10.9%.
With `Cc1csc(CN2CC[C@H]3C[C@H](c4noc(C)n4)O[C@@H]3C2)n1` the figure was 42.5%; with `O=C1Nc2ccccc2C12CCCN(Cc1ccncc1)C2` (centres undefined), 16.6%.
For the compound `Cc1cc(C)cc(CN2C[C@H]3COC[C@H](N4CCN(C)CC4)[C@H]3C2)c1`, the INHIBITION came to 47.4%.
